Data as given in PubChem BioAssay (NCATS).
Values joined by “and” are separate entries in the source; they are usually repeats but may differ in a detail not shown here. Identical values can stand only once. Inconclusive results are not listed. A call without a number means that no potency is given here. Values without a mark were called inactive. Active and inactive are the calls of the source. Calls follow the shape of the dose curve; as a rule, active = well fitted curve in the direction sought with a large enough effect; inconclusive = small, poorly fitted or top-dose-only effect, or another doubt; inactive = no such curve, though single readings can be large; an effect the other way counts as inactive or inconclusive.

Assays:
[1] = molecular target: Cytochrome P450 3A7 (Homo sapiens) (UniProt P24462); experiment: Cytochrome P450 family 3 subfamily A member 7 (CYP3A7) small molecule antagonists: luciferase biochemical qHTS assay (AID 1963596); also: nearly all actives have a fitted effect of over 40% in size
Summary of the method: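 In this luminescent screen, enzyme and proluciferin substrate meet test compound for 10 min before NADPH regeneration solution drives a 1 h room-temperature reaction; detection reagent halts turnover and luminescence is read 20 min later.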

[2] = Viability qHTS for spleen associated tyrosine kinase inhibitor (SYKi) naive MV4-11 cells (AID 1963823); also: nearly all actives have a fitted effect of over 40% in size; also: potency is read from the fitted curve at half-maximal effect
Summary of the method: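 CellTiter-Glo luminescence, 10 min room-temperature incubation, gave viability. Cells: naive MV4-11 (500/well), treated 72 hr at 37 C, 5% CO2.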

[3] = Viability qHTS for spleen associated tyrosine kinase inhibitor (SYKi) drug resistant MV4-11 cells (AID 1963824); also: nearly all actives have a fitted effect of over 35% in size; also: potency is read from the fitted curve at half-maximal effect
Summary of the method: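 SYK inhibitor-resistant MV4-11 AML cells, 500 per well, added to predispensed compounds and incubated 72 hr at 37 C, 5% CO2. Viability measured by CellTiter-Glo luminescence after 10 min at room temperature.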

[4] = Cellular viability qHTS for adrenocortical cancer (ACC) cell line SW-13 (AID 1963989); conditions: SW-13 ACC cells viability, CellTiter-Glo, 48 h; activity (max response): hits give low values; also: nearly all actives have a fitted effect of over 65% in size; also: potency is read from the fitted curve at half-maximal effect;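 as to activity (max response): cells grown in serum-free medium with ITS supplement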
Summary of the method: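 SW-13 cells in ITS-supplemented serum-free DMEM were plated overnight, then exposed for 48 h at 37C to compound titrations (up to 46 uM final). Viability was read by CellTiter-Glo luminescence; four-parameter logistic fits gave IC50 and efficacy.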

[5] = Cellular viability qHTS for adrenocortical cancer (ACC) cell line NCI-H295R (AID 1963990); also: nearly all actives have a fitted effect of over 60% in size; also: potency is read from the fitted curve at half-maximal effect
Summary of the method: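 Luminescent ATP read-out (CellTiter-Glo, 20 min RT) after 48 h drug exposure of NCI-H295R cells; a titration up to 46 uM final. Data normalized to doxorubicin (100% inhibition) and DMSO (0%); 4-parameter fit gives IC50, max response.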

Cytochrome P450 3A7 (Homo sapiens), sequence (P24462 whole entry, looked up): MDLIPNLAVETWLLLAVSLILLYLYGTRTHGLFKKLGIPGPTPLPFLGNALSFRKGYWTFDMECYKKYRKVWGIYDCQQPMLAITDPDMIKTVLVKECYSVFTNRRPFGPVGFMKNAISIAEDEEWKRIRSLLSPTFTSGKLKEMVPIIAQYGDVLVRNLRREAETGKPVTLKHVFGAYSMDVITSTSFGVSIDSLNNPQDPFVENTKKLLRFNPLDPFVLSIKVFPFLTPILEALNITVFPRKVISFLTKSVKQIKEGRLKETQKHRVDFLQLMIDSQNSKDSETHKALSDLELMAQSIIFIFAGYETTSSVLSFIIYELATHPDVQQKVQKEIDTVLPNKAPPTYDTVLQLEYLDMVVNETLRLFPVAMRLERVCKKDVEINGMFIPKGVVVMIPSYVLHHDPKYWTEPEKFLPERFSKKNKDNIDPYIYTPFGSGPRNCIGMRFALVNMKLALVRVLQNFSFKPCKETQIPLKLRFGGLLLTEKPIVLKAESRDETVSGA

Row | SMILES | Potency [1] | Potency [2] | Potency [3] | activity (max response) [4] | Potency [5] | activity change, negative = inhibition [1] | viability (% of control) [2] | viability, % of control [3] | activity change, negative = viability loss [5] | Potency [4]
1 | O=C(NCCCN1CCOCC1)c1ccc(Cl)cc1 | inactive | inactive | inactive | 5.56% | inactive |  |  |  |  | 
2 | O=C(O)c1ccccc1O | inactive | inactive | inactive | 13.2% | inactive |  |  |  |  | 
3 | Cn1c(=O)c2c(ncn2CC2OCCO2)n(C)c1=O | inactive | inactive | inactive | 8.06% and -6.96% | inactive |  |  |  |  | 
4 | C[N+](C)(C)CCCCCCCCCC[N+](C)(C)C | inactive | inactive | inactive | 14.5% | inactive |  |  |  |  | 
5 | O=c1[nH]cnc2c1ncn2[C@@H]1O[C@H](CO)[C@@H](O)[C@H]1O | inactive | inactive | inactive | 4.44% | inactive |  |  |  |  | 
6 | CN1CCN(C(c2ccccc2)c2ccccc2)CC1 | inactive | inactive | inactive | -4.21% | inactive |  |  |  |  | 
7 | CCN1CCN(C(=O)N[C@@H](C(=O)N[C@@H]2C(=O)N3C(C(=O)O)=C(CSc4nnnn4C)CS[C@H]23)c2ccc(O)cc2)C(=O)C1=O | inactive | inactive | inactive | 5.63% and -4.45% | inactive |  |  |  |  | 
8 | O=c1[nH]c(=O)n([C@H]2CCCO2)cc1F | inactive | 14.6 µM (active) | 10.6 µM (active) and 9.2 µM (active) | -5.11% | inactive |  |  |  |  | 
9 | OCc1ccccc1O | inactive | inactive | inactive | 6.34% | inactive |  |  |  |  | 
10 | O=C(O)Cc1cccc(-c2cc(CCCCCCc3ccc(O[C@H]4O[C@H](CO)[C@@H](O)[C@H](O)[C@@H]4O)c(-c4cccc(CC(=O)O)c4)c3)ccc2O[C@H]2O[C@H](CO)[C@@H](O)[C@H](O)[C@@H]2O)c1 |  |  |  | 8.49% |  | -19.9% [at 0.91 µM] | 99.5% [at 0.588 µM] | 113% [at 0.588 µM] | -4.2% [at 0.587 µM] | 
11 | CCCCCCCCCCOc1cc2c(=O)c(C(=O)OCC)c[nH]c2cc1OCC |  |  |  | 0.0943% |  | 9.06% [at 4.83 µM] | 102% [at 4.97 µM] | 107% [at 4.97 µM] | -5.4% [at 3.81 µM] | 
12 | CC1(C)S[C@@H]2[C@H](N=CN3CCCCCC3)C(=O)N2[C@H]1C(=O)O | inactive | inactive | inactive | 3.39% | inactive |  |  |  |  | 
13 | COc1ccc(C(=O)N2CCN(CC(=O)N3CCOCC3)CC2)cc1 | inactive | inactive | inactive | 8.16% | inactive |  |  |  |  | 
14 | COc1cc2[nH]c(=O)[nH]c(=O)c2cc1OC | inactive | inactive | inactive | 11.4% | inactive |  |  |  |  | 
15 | O=C(O)COc1nn(Cc2ccccc2)c2ccccc12 | inactive | inactive | inactive | 10.3% | inactive |  |  |  |  | 
16 | C[C@@]12C(=O)OC(=O)[C@]1(C)C1CCC2O1 | inactive | 2.66 µM (active) | 2.99 µM (active) |  | 2.31 µM (active) |  |  |  |  | 7.31 µM (active)
17 | CN1C(=O)CC[C@H]1c1cccnc1 | inactive | inactive | inactive | 2.26% | inactive |  |  |  |  | 
18 | COc1cc2c(NC3CCN(CC4CCCCC4)CC3)nc(N3CCCN(C(C)C)CC3)nc2cc1OCCCN1CCCCC1 | inactive | 2.59 µM (active) | 3.66 µM (active) |  | 22.4 µM (active) |  |  |  |  | 7.08 µM (active)
19 | COCCc1ccccn1 | inactive | 0.075 µM (active) | inactive | -6% | inactive |  |  |  |  | 
20 | CN(C)C1CCN(C(=O)c2ccc(NC(=O)Nc3ccc(-c4nc(N5CCOCC5)nc(N5CCOCC5)n4)cc3)cc2)CC1 | inactive | 0.0146 µM (active) | 0.0184 µM (active) |  | 2.24 µM (active) |  |  |  |  | 0.251 µM (active)
21 | CC(C)CCCC(C)N (stereo not given) | inactive | inactive | inactive | 3.28% | inactive |  |  |  |  | 
22 | CN(C)CC[C@@H](c1ccc(Cl)cc1)c1ccccn1 | inactive | inactive | inactive | 7.75% | inactive |  |  |  |  | 
23 | O=C1NC(c2ccccc2)(c2ccccc2)C(=O)N1COP(=O)(O)O | inactive | inactive | inactive | 10.4% | inactive |  |  |  |  | 
